A selection: hits, their analogues and other compounds. The true share with any hit is near 5.2%.
SMARCA2 act = SMARCA2 (BRM) function activators, primary screen, cell-based, luminescence, high throughput. MG213 cells, MMTV-luciferase reporter, dexamethasone, overnight. activation, % at 9.1 µM. 370,000 compounds, 1% hits; in the data active = activation above about 7.8%;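 note: 0% = vehicle wells and 100% = reference activator wells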
SKN-1 block = suppressors of acrylamide-induced Pgst-4::GFP reporter in worms, primary screen, SKN-1 inhibitor project, whole organism, uHTS, GFP/RFP fluorescence ratio, strain VP596. C. elegans VP596 Pgst-4::GFP/RFP ratio, 24 h. inhibition, % at 21.8 µM. 360,000 compounds, 0.49% hits. AID 624304, 2012;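 active = interference check ratio from 0.5 to 1.5 plus GFP to RFP signal ratio inhibition reaching or exceeding a fixed threshold, cut at about 30% in these data, passing the limit was not always enough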
esBAF inh = Bmi1 luciferase reporter increase in mESCs, primary screen, esBAF inhibitor project, mouse ES cells, Bmi1 luciferase knock-in, single point; 24 h; 100% = twice the neutral-well signal; 350,000 compounds, 2% hits; reporter increase, % at 12.5 µM; in the data active = activation above about 40%;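 note: 0% = median of the plate's neutral control wells and 100% = double that signal; a rise in the Bmi1 reporter signal indicates esBAF inhibition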
Vif imaging = HIV Vif self-association inhibitors, primary screen, imaging, HEK293T, single point; 340,000 compounds, 0.35% hits; AID 602346, 2012; inhibition, % at 7.49 µM; HEK293T cells, Vif self-association by quenched fluorescence, 24 h; in the data active = inhibition above about 50%, passing the limit was not always enough
GRIN3A LBD mod = binders of NR3A ligand-binding domain, primary screen, biophysical, differential scanning fluorimetry, uHTS. Glutamate receptor ionotropic, NMDA 3A (GRIN3A) ligand-binding domain. NR3A LBD differential scanning fluorimetry, Tm shift; 0% = protein alone, 100% = glycine-bound protein. Tm shift relative to glycine control, % at 25 µM. 340,000 compounds, 2.5% hits;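 active = melting temperature shift of at least 10% of the positive control shift, at one fixed dose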
NadD block = inhibitors of S. aureus NadD, primary screen, biochemical, colorimetric, uHTS | Nicotinate-nucleotide adenylyltransferase NadD (Staphylococcus aureus N315) | purified NadD enzyme, colorimetric absorbance read-out | inhibition, % at 20 µM | 360,000 compounds, 0.78% hits; in the data active = inhibition above about 26%
SMARCA2 conf = SMARCA2 (BRM) function activators, confirmation, cell-based, luminescence, triplicate | shares compounds with SMARCA2 act | MG213 cells, MMTV-luciferase with dexamethasone, overnight; MG213 cells expressing E1A, Rb sequestered; DMSO wells 0%, reference activator 100% | activation, % at 9.1 µM | 3,500 compounds, 30% hits | AID 652260, 2013;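 active = activation above its plate's cutoff, the mean activation of tested wells plus 3 SD, cut at about 7.9% in these data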
GAL4-VP16 Luc = GAL4-VP16 luciferase reporter activation, counter-screen for SMARCA2 (BRM) activator project, cell-based, pG5luc, luminescence, high throughput | activation, % at 9.1 µM | shares compounds with SMARCA2 act | 3,500 compounds, 41% hits | HEK293 GAL4-VP16 pG5luc reporter; scaled: DMSO wells 0%, SAHA wells 100%;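 active = activation above the solvent-only control well mean plus 3 SD, averaged across control plates, cut at about 5.2% in these data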
* = called active by the depositor; ? = inconclusive; . = no result given.

SMILES | SMARCA2 act | SKN-1 block | esBAF inh | Vif imaging | GRIN3A LBD mod | NadD block | SMARCA2 conf | GAL4-VP16 Luc
CC(=O)c1cccc(NC(=O)c2cc(-c3ccco3)on2)c1 | -0.1 | 6.7 | 22.7 | -3.8 | -3.3 | -4.9 | . | .
COc1ccc(C(=O)Nc2ccc(S(=O)(=O)N3CCN(C)CC3)cc2)cc1[N+](=O)[O-] | -1.3 | -8.5 | -2.0 | 14.0 | 8.2 | -0.3 | . | .
N#C/C(=N\Nc1ccc(F)cc1)C(=N)N1CCCCCC1 | 12.0* | -12.2 | 31.2 | -2.1 | -1.2 | -4.3 | 14.8* | 19.2*
O=C1NC(c2ccccc2Cl)=N/C1=C/c1ccco1 | 18.4* | -6.2 | . | 12.2 | 1.1 | -9.6 | 9.7* | 8.1*
CN(C)C(=O)C[C@@H]1C=C[C@H](NC(=O)C2CCC2)[C@H](CO)O1 | . | . | 2.1 | . | . | . | . | .
Cc1cc(=O)oc(C)c1C(=O)NNC(=O)C1(C)CC1Br (centres undefined) | 8.9* | -10.9 | . | -4.4 | -0.8 | -1.4 | 3.1 | 0.0
S=c1nccc(-c2ccc(Cl)cc2)[nH]1 | 8.1* | 14.0 | . | 0.1 | 1.2 | -2.5 | -1.5 | 3.1
COc1cccc(C(=O)Nc2ccc3c(c2)C(=O)N(C)C[C@@H](OC)[C@H](C)CN(CC2CC2)[C@@H](C)CO3)c1 | . | . | -3.4 | . | . | . | . | .
CC(C)C[C@@H](CN)NC(=O)c1nc[nH]c1C(=O)N[C@@H](Cc1c[nH]c2ccccc12)C(=O)CNC[C@H](C)NC(=O)c1nc[nH]c1C(=O)N[C@@H](C)C(=O)O | 2.1 | -5.0 | -5.8 | 7.8 | 3.0 | 17.0 | . | .
COc1cccc(C(=O)Nc2ccc3c(c2)OC[C@@H](C)N(C(=O)C2CC2)C[C@@H](C)[C@H](OC)CN(C)C3=O)c1 | . | . | -0.9 | . | . | . | . | .
N#CC(c1ccccc1)c1ccc2c(C(F)(F)F)cc(C(F)(F)F)nc2n1 (centres undefined) | -0.7 | 18.0 | . | 1.9 | -7.0 | 0.7 | . | .
CC(=O)Nc1cccc(/C(C)=N/NC(=O)c2ccc(O)cc2)c1 | 8.1* | 6.1 | -16.1 | 9.9 | -11.0 | 0.9 | 2.6 | 1.5
O=C(C[C@@H]1C=C[C@@H](NC(=O)c2ccncc2)[C@@H](CO)O1)NCC1CC1 | . | . | 1.7 | . | . | . | . | .
NC1=NC(=O)/C(=C/C=C/c2cccs2)S1 | 16.4* | -0.5 | . | 6.4 | -11.2 | -2.0 | 8.6* | 5.8*
c1ccn2c(c1)nc1c2nc2ccccn21 | 12.5* | 11.6 | ? | 10.0 | -0.2 | -2.4 | 5.3 | 4.3
CO[C@H]1CN(C)C(=O)c2ccc(NC(C)=O)cc2OC[C@H](C)N(CCc2ccccc2)C[C@H]1C | . | . | -0.5 | . | . | . | . | .
C/C(=N/NC(=O)c1ccc(Br)o1)c1cccc(NC(=O)c2ccc(C)o2)c1 | 12.9* | -4.4 | . | 3.3 | -8.8 | -1.9 | -0.5 | 2.8
Clc1cccc(Cc2c(-c3ccco3)nc3c4ccccc4ccn23)c1 | 24.0* | -3.8 | . | . | . | 24.5 | 11.7* | 10.3*
C[C@H]1CN([C@@H](C)CO)C(=O)c2cccc(NS(=O)(=O)c3ccccc3)c2O[C@H]1CN(C)S(=O)(=O)c1cccs1 | . | . | -3.7 | . | . | . | . | .
C[C@@H]1CCCCO[C@H](CN(C)Cc2ccncc2)[C@H](C)CN([C@H](C)CO)C(=O)c2cc(NS(=O)(=O)c3ccc(Cl)cc3)ccc2O1 | . | . | -2.1 | . | . | . | . | .
COc1ccc(NS(=O)(=O)c2ccc(O)c(NC(=O)c3ccc(S(=O)(=O)N4CCCC4)cc3)c2)cc1 | -3.5 | 7.2 | -7.3 | -4.1 | 3.8 | -2.0 | . | .
CCCNC(=O)N(C)C[C@@H]1Oc2ncc(-c3ccccc3F)cc2C(=O)N([C@H](C)CO)C[C@@H]1C | . | . | -3.4 | . | . | . | . | .
CCOC(=O)Cn1nc(NC(=O)c2ccc(C(=O)OC)cc2)cc1C | 10.9* | 4.6 | -4.2 | 2.6 | 1.1 | -2.9 | 9.4* | 1.6
COc1ccc(-n2c(N)c(C(=O)NCc3ccco3)c3nc4ccccc4nc32)cc1 | -0.2 | 7.9 | . | -1.0 | -6.3 | 21.8 | . | .
CCCCN(C(=O)Cc1cccs1)c1nnc(-c2cccnc2)s1 | 11.4* | -20.8 | 59.6* | 0.9 | -2.3 | 3.2 | 7.9* | 5.5*
SMILES | SMARCA2 act | SKN-1 block | esBAF inh | Vif imaging | GRIN3A LBD mod | NadD block | SMARCA2 conf | GAL4-VP16 Luc
C/C(=N\NC(=O)c1cccc(C)c1)c1cccc(NC(=O)c2ccco2)c1 | 10.6* | 19.4 | -11.9 | 5.5 | -13.6 | 8.3 | 2.7 | 1.0
NC(=O)CSc1nc2scc(-c3ccco3)c2c(=O)n1-c1ccccc1 | 2.5 | -0.2 | . | 5.1 | -0.6 | 10.2 | . | .
O=C1NC(=O)C2(C=C(c3ccccc3)C(O)(c3ccccc3)C2)N1 (centres undefined) | 8.2* | 1.6 | . | 1.7 | 0.5 | 0.4 | 0.8 | 1.1
COc1ccccc1OCCSc1nnnn1-c1ccc(C)cc1 | 9.0* | -2.8 | 31.5 | -9.0 | 0.3 | -11.0 | 0.3 | 2.8
C=CCn1c(SCC(=O)NCC2CCCO2)nc2scc(-c3ccco3)c2c1=O (centres undefined) | -2.0 | 8.6 | -3.9 | -3.2 | 0.3 | 4.8 | . | .
O=C(CSc1nc2[nH]ncc2c(=O)[nH]1)Nc1ccccc1C(F)(F)F | -1.8 | 3.1 | -1.2 | -0.4 | 1.2 | 1.7 | . | .
CCN1CCN(c2cc(C)c3cc(NC(=S)N4CCN(c5ccccc5)CC4)ccc3n2)CC1 | 9.1* | -6.5 | -3.3 | 5.0 | -0.4 | -9.1 | 25.9* | 1.4
Nc1c2ccccc2nc2ccccc12 | 54.8* | 6.8 | 5.9 | -7.1 | -4.7 | 2.6 | 110.4* | 1.6
CCOC(=O)c1sc(NC(=O)COc2ccc3c(c2)OCO3)nc1C | -0.7 | 7.2 | -9.8 | 6.8 | 0.8 | -3.7 | . | .
CCCNC(=O)Nc1ccc2c(c1)C(=O)N(C)[C@H]1CC[C@H](CC(=O)NC)O[C@@H]1CO2 | . | . | 2.7 | . | . | . | . | .
CCOC(CN=c1nc(N(C)C)ss1)OCC | 14.4* | 6.2 | . | 1.6 | 22.3* | -2.6 | 5.4 | 5.7*
O=C(Nc1cccc(Cl)c1)c1ccc2c(c1)OCCO2 | 9.0* | 21.4 | 30.1 | -6.0 | -16.1 | -3.3 | 5.6 | 8.7*
COc1ccc(N2C(=S)N(C(=O)c3ccccc3)C(=Nc3ccccc3)C2=Nc2ccccc2)cc1 | 11.2* | -5.3 | 13.5 | -0.8 | 1.0 | 10.0 | 2.3 | 3.1
